From PubChem BioAssay (NCATS) come the findings set out here.

Where “and” joins values, the source holds several entries; their conditions need not be identical. Identical values can stand only once. Inconclusive results are not listed. Unmarked numbers belong to inactive results. Calls of active or inactive are those of the source. Calls follow the shape of the dose curve; as a rule, active = well fitted curve in the direction sought with a large enough effect; inconclusive = small, poorly fitted or top-dose-only effect, or another doubt; inactive = no such curve, though single readings can be large; an effect the other way counts as inactive or inconclusive.

The nature of one assay: Quantitative highthroughput screen to assess conditional lethalithy of NOMO1 cells grown in Human Plasma-Like Medium with dialyzed fetal bovine serum (HPLM+ds) (AID 1963878).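 Also: 100% = DMSO wells and 0% = empty wells on each plate; nearly all actives have a fitted effect of over 35% in size.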 The following applies: NOMO1 AML cells in HPLM+ds, CellTiter-Glo viability, 48 h; series mostly up to 45.8 µM; viability: at the top concentration. An outline of the steps:
(§1)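 Each medium arm—HPLM with 10% dialyzed FBS, or RPMI1640 with 5 mM glucose and 10% untreated or dialyzed FBS—was screened against an 11-point, 3-fold compound titration for 48 h at 37 °C, with CellTiter-Glo luminescence as endpoint.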
(In ATP-based viability assays light output follows the ATP content of the culture.)
As for `COc1ccc(C(CN(C)C)C2(O)CCCCC2)cc1` (centres undefined), the “viability” value was 98.3%.

Consider `O=C(Oc1ccc([N+](=O)[O-])cc1)N1CCN(Cc2cccc(Oc3ccccc3)c2)CC1`, for which the “viability” value is 101%.

As to `C#CCN(C)[C@H](C)Cc1ccccc1`, the “viability” value was 82.2%.

Another assay is described as follows: Quantitative highthroughput screen to assess conditional lethalithy of P12 Ichikawa cells grown in Human Plasma-Like Medium with dialyzed fetal bovine serum (HPLM+ds) (AID 1963879). Also: nearly all actives have a fitted effect of over 35% in size. The following applies: ATP luminescence, 48 h; Potency: viability; series mostly up to 45.8 µM; viability: at the top concentration. The method, boiled down:
as §1
As to `CCCC(C)(COC(N)=O)COC(=O)NC(C)C` (centres undefined), the “viability” value was 93.2%.

For the compound `COc1ccc(C(CN(C)C)C2(O)CCCCC2)cc1` (centres undefined), the “viability” value was 109%.

As to `C#CCN(C)[C@H](C)Cc1ccccc1`, the “viability” value is 102%.

Turning to `CN(C)[C@@H]1C(=O)C(C(N)=O)=C(O)[C@@]2(O)C(=O)C3=C(O)c4c(O)cccc4[C@@](C)(O)[C@H]3[C@H](O)[C@@H]12`, the “viability” value was 105%.

A short description of the next assay: Quantitative highthroughput screen to assess conditional lethalithy of P12 Ichikawa cells grown in RPMI1640 with untreated serum (RPMI+s) (AID 1963881).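 Also: 100% = DMSO wells and 0% = empty wells without cells; nearly all actives have a fitted effect of over 35% in size.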 The following applies: ATP luminescence, 48 h; Potency: viability; series mostly up to 45.8 µM; viability: at the top concentration. An outline of the steps:
as §1
Regarding `O=C(Oc1ccc([N+](=O)[O-])cc1)N1CCN(Cc2cccc(Oc3ccccc3)c2)CC1`, the “viability” value is 95.5%.

As to `C#CCN(C)[C@H](C)Cc1ccccc1`, the “viability” value is 104%.

As to `CN(C)[C@@H]1C(=O)C(C(N)=O)=C(O)[C@@]2(O)C(=O)C3=C(O)c4c(O)cccc4[C@@](C)(O)[C@H]3[C@H](O)[C@@H]12`, the “viability” value was 103%.

A further assay in a line: Cellular viability qHTS for adrenocortical cancer (ACC) cell line SW-13 (AID 1963989). Also: nearly all actives have a fitted effect of over 65% in size. Also: potency is read from the fitted curve at half-maximal effect.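 As to activity (max response): cells grown in serum-free medium with ITS supplement; % is scaled to controls: 0 for no effect and ±100 for the full control effect.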 Particulars: SW-13 ACC cells viability, CellTiter-Glo, 48 h; activity (max response): stronger effect = lower value. An outline of the steps: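 Luminescent ATP read-out (CellTiter-Glo, 20 min at room temperature) measured metabolically competent SW-13 cells after 48 h compound treatment. Final concentrations spanned up to 46 uM; bortezomib served as positive control.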
(In general: Quantitative high-throughput screening tests each substance at several concentrations.)
`CCCCCCC(=O)CCCCCC/C=C/C[C@@H](O)[C@H](O)[C@@](N)(CO)C(=O)O`: the activity (max response) is -4.81%.

Regarding `[N-]=[N+]=CC(=O)OC[C@H](N)C(=O)O`, the activity (max response) is -8.61%.

On to `CC(C)(C)NCC(O)c1cc(Cl)c(N)c(Cl)c1` (centres undefined), for which the activity (max response) is 11.4%.

Turning to `COC(=O)C(Cl)C(=O)OC`, the activity (max response) was -3.15%.

As for `CCCC(C)(COC(N)=O)COC(=O)NC(C)C` (centres undefined), the activity (max response) was 8.8%.

With `CCc1ccc(C2CCNCC2)cc1`, the activity (max response) is -14%.

In the case of `COc1ccc(C(CN(C)C)C2(O)CCCCC2)cc1` (centres undefined), the activity (max response) is 0.648%.

As for `CC(=O)NC1CCSC1=O` (centres undefined), the activity (max response) is 9.14%.

Consider `Oc1ccc(Cl)cc1`, for which the activity (max response) was 10.2%.

Take `C[C@@H](C1CC[C@@]2(O)C3=CC(=O)[C@@H]4C[C@@H](O)[C@@H](O)C[C@]4(C)[C@H]3CC[C@]12C)[C@H](O)CCC(C)(C)O` (some centres undefined): the activity (max response) was -1.09%.

Consider `Oc1ccc2c3c1O[C@H]1[C@@H](O)C=C[C@H]4[C@@H](C2)NCC[C@@]341`, for which the activity (max response) is -14.8%.

As for `O=[N+]([O-])/N=C1\NCCN1Cc1ccc(Cl)nc1`, the activity (max response) was -5.88%.

Take `C#CC(O)(C=CCl)CC` (centres undefined): the activity (max response) is 7.7%.

Regarding `C[C@H]1[C@@H]2Cc3ccc(O)cc3[C@@]1(C)CCN2C`, the activity (max response) is -10.9%.

With `c1ccc2c(c1)sc1ccccc12`, the activity (max response) was 0.898%.

`Oc1c(Br)cc(Br)cc1Br`: the activity (max response) was 8.39%.

Consider `C#CCN(C)[C@H](C)Cc1ccccc1`, for which the activity (max response) is 4.66% and -4.85%.

In the case of `CN(C)[C@@H]1C(=O)C(C(N)=O)=C(O)[C@@]2(O)C(=O)C3=C(O)c4c(O)cccc4[C@@](C)(O)[C@H]3[C@H](O)[C@@H]12`, the activity (max response) is 4.8%.

On to `C[C@@H]1CN(C2CCC(C#N)(c3ccc(F)cc3)CC2)CC[C@]1(C(=O)O)c1ccccc1` (some centres undefined), for which the activity (max response) was -0.484%.

`CC(C)C(Br)C(=O)NC(N)=O` (centres undefined): the activity (max response) was -7.38%.

`O=C1c2ccccc2C(=O)c2ccccc21`: the activity (max response) was 3.51%.

As for `C[C@H]1CNCCc2ccc(Cl)cc21`, the activity (max response) is -1.47%.

For `CCNc1nc(Cl)nc(NCC)n1`, the activity (max response) is -2.51%.

Take `Cc1ccc([N+](=O)[O-])[c]2c1[O][Hg]2`: the Potency was 231 nM (active).

For orientation: viability means a read-out of living cells in per cent, often relative to untreated cells.
